Results taken from PubChem BioAssay AID720616 (Broad Institute, 2013).
Results with a measured potency or affinity are listed apart. Values without a mark were called inactive.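 How the source made its calls: active means ATP viability loss whose half-effect dose is at most twice the top dose, in all three treatment times; inconclusive means calls differ between the treatment times; inactive means inactive at every treatment time.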

experiment: cytotoxicity in U-251 glioma cells – cell-based, CellTiter-Glo ATP luminescence, several timepoints, dry powder, mechanism study for HRAS target identification, late-stage follow-up (AID 720616); conditions: U-251 glioblastoma viability; series mostly up to 35 µM; activity change, negative = viability loss: at the top concentration

Row | Structure (SMILES) | activity change, negative = viability loss [%]
1 | Cc1onc(C(=O)N2CCN(C(c3ccc(Cl)cc3)c3ccc(Cl)cc3)CC2)c1[N+](=O)[O-] | -27.1
2 | Cc1onc(C(=O)N2CCN(C(c3ccncc3)c3ccncc3)CC2)c1[N+](=O)[O-] | 1.54
3 | CCC(=O)N(c1ccc(OC)c(Cl)c1)C(C(=O)NCCc1ccccc1)c1cccs1 (stereo not drawn) | -7.26
